The campaign covered roughly 3,200 compounds. About 300 (9.4%) showed activity. The full list was thinned out, with actives kept by preference.
Test system: A673/TR/shEF
Test: cell viability (LOESS-normalised, relative to median of negative controls) (log2 ratio); higher = more viable cells (less compound effect), active = hit call of the paper (over 3 MAD below the median)
Conditions: treatment time: 72 h
How it was run: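 A673/TR/shEF Ewing sarcoma cells were plated at 1,500 per well in 384-well plates and cultured with or without doxycycline, added 24 h before compounds, to induce EWS-FLI1 shRNA knockdown. Library compounds at two or more concentrations, alongside DMSO controls, were applied for three days. Cell viability was measured by CellTiter-Glo luminescence on an Envision reader. Readings were LOESS-corrected per plate, divided by the median of negative controls and log2-transformed, and hits were wells lying at least three median absolute deviations from the median of all screened wells.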

[1] = 0.25 µM, library screen: screen1, EWS-FLI1 expression: high (no doxycycline)
[2] = 0.25 µM, library screen: screen1, EWS-FLI1 expression: low (doxycycline-induced shRNA knockdown)
[3] = 2.5 µM, library screen: screen1, EWS-FLI1 expression: high (no doxycycline)
[4] = 2.5 µM, library screen: screen1, EWS-FLI1 expression: low (doxycycline-induced shRNA knockdown)
[5] = 0.25 µM, library screen: screen2, EWS-FLI1 expression: high (no doxycycline)
[6] = 0.25 µM, library screen: screen2, EWS-FLI1 expression: low (doxycycline-induced shRNA knockdown)
[7] = 2.5 µM, library screen: screen2, EWS-FLI1 expression: high (no doxycycline)
[8] = 2.5 µM, library screen: screen2, EWS-FLI1 expression: low (doxycycline-induced shRNA knockdown)
[9] = 0.103 µM, library screen: screen3, EWS-FLI1 expression: high (no doxycycline)
[10] = 0.103 µM, library screen: screen3, EWS-FLI1 expression: low (doxycycline-induced shRNA knockdown)
[11] = 0.308 µM, library screen: screen3, EWS-FLI1 expression: high (no doxycycline)
[12] = 0.308 µM, library screen: screen3, EWS-FLI1 expression: low (doxycycline-induced shRNA knockdown)
[13] = 0.926 µM, library screen: screen3, EWS-FLI1 expression: high (no doxycycline)
[14] = 0.926 µM, library screen: screen3, EWS-FLI1 expression: low (doxycycline-induced shRNA knockdown)
[15] = 2.8 µM, library screen: screen3, EWS-FLI1 expression: high (no doxycycline)
[16] = 2.8 µM, library screen: screen3, EWS-FLI1 expression: low (doxycycline-induced shRNA knockdown)
[17] = 8.3 µM, library screen: screen3, EWS-FLI1 expression: high (no doxycycline)
[18] = 8.3 µM, library screen: screen3, EWS-FLI1 expression: low (doxycycline-induced shRNA knockdown)
[19] = 25 µM, library screen: screen3, EWS-FLI1 expression: high (no doxycycline)
[20] = 25 µM, library screen: screen3, EWS-FLI1 expression: low (doxycycline-induced shRNA knockdown)

Measured: cell viability (log2)

CC(=O)O[C@@H]1CC2C(C)(C)C=CC(=O)[C@]2(C)C2CC[C@@]3(C)[C@H](c4ccoc4)OC(=O)C4OC43[C@@]21C (some centres not stated)
inactive: [1] 0.059 | [2] 0.0804 | [3] 0.118 | [4] 0.149

NC1(C(=O)O)CCCC1
inactive: [1] 0.102 | [2] 0.137 | [3] 0.134 | [4] 0.192

NC1(C(=O)O)CC1
active: [5] -0.141 | [6] -0.0707
inactive: [1] 0.064 | [2] 0.0956 | [3] 0.122 | [4] 0.0925 | [7] 0.123 | [8] 0.0434

NC1(C(=O)O)CCCCC1
inactive: [5] 0.0492 | [6] 0.114 | [7] -0.0212 | [8] 0.0608

CN(C)C(=O)/C(=C\c1cccc(Br)c1)NC(=O)c1ccccc1
inactive: [1] 0.0622 | [2] 0.0915 | [3] 0.179 | [4] 0.181

O=C(O)c1cc2c(Cl)cc(Cl)cc2[nH]1
inactive: [1] 0.105 | [2] 0.0244 | [3] 0.0763 | [4] 0.0336

NCC1OC(OC2C(N)CC(N)C(OC3OC(CO)C(O)C(N)C3O)C2O)C(N)C(O)C1O (configuration not stated)
inactive: [1] 0.0483 | [2] 0.0336 | [3] 0.164 | [4] 0.0237

C[S+]([O-])c1ccc(-c2nc(-c3ccc(F)cc3)c(-c3ccncc3)[nH]2)cc1 (configuration not stated)
active: [3] -0.235 | 25 µM, library screen: screen1, EWS-FLI1 expression: high (no doxycycline) -0.108
0.29: 0.025 µM, library screen: screen1, EWS-FLI1 expression: high (no doxycycline)
inactive: 0.025 µM, library screen: screen1, EWS-FLI1 expression: low (doxycycline-induced shRNA knockdown) 0.136 | [1] 0.263 | [2] 0.121 | [4] 0.238 | 25 µM, library screen: screen1, EWS-FLI1 expression: low (doxycycline-induced shRNA knockdown) 0.274

COc1cc([S+](C)[O-])ccc1-c1nc2ncccc2[nH]1 (configuration not stated)
inactive: [1] 0.101 | [2] 0.00949 | [3] 0.131 | [4] 0.0599

C/C1=C\CC(C)(C)/C=C\CC2(C)OC2CC1 (configuration not stated)
inactive: [1] 0.0693 | [2] 0.00465 | [3] 0.118 | [4] 0.162

CC(C)CCC[C@@H](C)[C@H]1CC[C@H]2C3=CC[C@H]4C[C@@H](O)CC[C@]4(C)[C@H]3CC[C@]12C
inactive: [1] -0.0717 | [2] -0.021 | [3] 0.0758 | [4] 0.0695

C[C@H]1COC2=C1C(=O)C(=O)c1c2ccc2c1CCCC2(C)C
active: [19] -0.196 | [20] -0.308
inactive: [9] 0.0338 | [10] 0.0754 | [11] 0.0526 | [12] 0.0683 | [13] 0.0196 | [14] 0.0264 | [15] -0.0315 | [16] -0.0274 | [17] 0.0932 | [18] -0.035

CCN1CCC[C@H]1CNC(=O)c1c(OC)ccc(I)c1O
inactive: [5] 0.251 | [6] 0.174 | [7] 0.0364 | [8] 0.15

Cc1ccsc1C=C1SC(=S)N(CC(=O)O)C1=O
inactive: [1] 0.0973 | [2] 0.0799 | [3] 0.133 | [4] 0.152

C=CCN1C(=O)/C(=C2\SC(=S)N(c3c(C)n(C)n(-c4ccccc4)c3=O)C2=O)c2ccccc21
inactive: [1] -0.0187 | [2] -0.00404 | [3] 0.0713 | [4] -0.0309

OCC(O)C1NCC(O)C1O (configuration not stated)
inactive: [5] 0.0417 | [6] 0.103 | [7] 0.000766 | [8] 0.0189

Cc1cc(N)c2ccccc2[n+]1CCCCCCCCCC[n+]1c(C)cc(N)c2ccccc21
inactive: [1] 0.139 | [2] 0.0436 | [5] 0.122 | [6] 0.0489
active: [3] -1.46 | [4] -0.54 | [7] -0.865 | [8] -0.463

CC[C@H]1C(=O)OC[C@@H]1Cc1cccn1C
inactive: [1] 0.154 | [2] 0.0128 | [3] 0.143 | [4] 0.0953

CC12CCCC(O)(C1)C1CC(C)(C)C1CC2 (configuration not stated)
inactive: [1] 0.066 | [2] -0.02 | [3] 0.0972 | [4] 0.0732

Oc1ccc2c(c1)OC[C@H]1c3cc4c(cc3O[C@@H]21)OCO4
inactive: [1] 0.0543 | [2] -0.104 | [3] 0.119 | [4] 0.0894

Oc1ccc([C@@H]2Oc3ccc(O)cc3[C@@H]3CCC[C@@H]32)cc1
active: [19] -0.181
inactive: [9] -0.0128 | [10] 0.0648 | [11] -0.0264 | [12] -0.0313 | [13] -0.0384 | [14] 0.0122 | [15] -0.0259 | [16] 0.00446 | [17] -0.0456 | [18] 0.0022 | [20] -0.0464

Oc1ccc([C@H]2Oc3cc(O)cc(O)c3C[C@H]2O)cc1
inactive: [1] 0.0303 | [2] -0.000667 | [3] 0.0839 | [4] -0.00856

COc1cc(CN2CCN(Cc3cccc(OC)c3OC)CC2)c([N+](=O)[O-])cc1OC
inactive: [1] 0.00876 | [2] 0.0541 | [3] 0.119 | [4] -0.0278

CC1(C)OC(=O)CC(O)[C@@]2(C)C1CC(=O)[C@]1(C)C2CCC2(C)C(c3ccoc3)OC(=O)[C@H]3O[C@]321 (some centres not stated)
inactive: [1] 0.0277 | [2] 0.0481 | [3] 0.0671 | [4] 0.0691

C[C@]12CCC3c4ccc(OC(=O)CCC(=O)O)cc4CCC3C1CCC2=O (some centres not stated)
inactive: [1] 0.126 | [2] 0.0832 | [3] 0.102 | [4] 0.0823

C=C/C(C)=C\C[C@@H]1[C@@]2(C)CCCC(C)(C)[C@@H]2CC[C@@]1(C)O
inactive: [1] 0.0522 | [2] 0.0309 | [3] 0.126 | [4] 0.0611

COc1cc2c(cc1O)CC[C@@H]1[C@@H]2CC[C@]2(C)[C@@H](O)CC[C@@H]12
active: [19] -1.25 | [20] -0.177
inactive: [9] 0.0202 | [10] 0.0975 | [5] 0.11 | [6] 0.04 | [11] 0.0934 | [12] 0.0693 | [13] -0.0172 | [14] 0.0926 | [7] 0.0437 | [8] 0.0893 | [15] 0.045 | [16] 0.00908 | [17] -0.104 | [18] -0.0169

C[C@]12CC[C@@H]3c4ccc(O)cc4CC[C@H]3[C@@H]1CC[C@@H]2O
inactive: [9] 0.029 | [10] -0.00908 | [1] 0.122 | [2] 0.00576 | [5] 0.147 | [6] 0.0497 | [11] 0.101 | [12] 0.0915 | [13] 0.111 | [14] 0.0539 | [3] 0.0979 | [4] 0.0174 | [7] 0.0738 | [8] 0.0113 | [15] 0.127 | [16] 0.0786 | [17] 0.135 | [18] 0.0545 | [19] 0.166 | [20] 0.0719

C[C@]12CCC3c4ccc(OS(=O)(=O)O)cc4CCC3C1CC[C@H]2O (some centres not stated)
inactive: [1] 0.0646 | [2] 0.0512 | [3] 0.0988 | [4] 0.092

— the supplement of paper PMC6089552
